# “And” between values parts separate entries of the source, which are not always exact repeats. Equal entries are not always repeated. Records with an inconclusive call do not appear. Where a call stands in place of a potency, no number is given. A structure can be active in one record and inactive in another. The source made the active and inactive calls. Unless noted, the call rests on the fitted dose curve.
# Key:
# [1] = biological target: Peroxisome proliferator-activated receptor delta (Homo sapiens) (UniProt Q03181); test: qHTS assay to identify small molecule agonists of the peroxisome proliferator-activated receptor delta (PPARd) signaling pathway (AID 743212); further: potency means the concentration at half of the fitted maximal effect
# Peroxisome proliferator-activated receptor delta (Homo sapiens), sequence (Q03181 whole entry, looked up): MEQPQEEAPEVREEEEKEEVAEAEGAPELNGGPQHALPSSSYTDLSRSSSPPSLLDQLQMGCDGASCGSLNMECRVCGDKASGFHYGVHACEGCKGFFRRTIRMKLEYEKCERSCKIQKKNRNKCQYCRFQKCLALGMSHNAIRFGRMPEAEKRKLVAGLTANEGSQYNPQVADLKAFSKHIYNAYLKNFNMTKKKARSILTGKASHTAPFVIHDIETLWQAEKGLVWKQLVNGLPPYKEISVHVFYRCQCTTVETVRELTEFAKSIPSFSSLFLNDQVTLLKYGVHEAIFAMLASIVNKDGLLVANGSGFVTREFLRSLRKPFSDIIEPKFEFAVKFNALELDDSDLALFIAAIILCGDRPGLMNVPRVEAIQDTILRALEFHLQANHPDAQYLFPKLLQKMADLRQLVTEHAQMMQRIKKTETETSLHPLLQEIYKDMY
# Method in brief: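 HEK293H PPARd-bla cells; 5 h preincubation 37 C/5% CO2; compound (DMSO) 37 C; LiveBLAzer B/G FRET substrate 2 h RT; fluorescence intensity.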
# [2] = qHTS assay to identify small molecule antagonists of the peroxisome proliferator-activated receptor delta (PPARd) signaling pathway - cell viability counter screen (AID 743213; active means well fitted curve in the direction sought with a large enough effect in the repeat runs; an effect the other way counts as inactive or inconclusive; further: nearly all actives have a fitted effect of over 50% in size)
# Method in brief: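 In this counter screen, HEK293H cells carrying a UAS-beta-lactamase reporter are co-treated with test compounds and 300 nM L165041 (final) for 17 h at 37 C; cell viability is quantified by CellTiter-Glo luminescence.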
# [3] = biological target: Peroxisome proliferator-activated receptor delta (Homo sapiens) (UniProt Q03181); test: qHTS assay to identify small molecule antagonists of the peroxisome proliferator-activated receptor delta (PPARd) signaling pathway (AID 743215; active means well fitted inhibition curve with a large enough effect in the signal ratio in the repeat runs, not every such curve was filed as active; the % refers to the signal ratio;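 further: cells stimulated with agonist L165041 at 300 nM final during compound exposure; series mostly up to about 62 µM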)
# Method in brief: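 With L165041 present at 300 nM final, compounds were incubated 17 h at 37 C on PPARd UAS-bla HEK293H cells. A FRET-based beta-lactamase substrate was then applied for 2 h at room temperature and fluorescence intensity recorded.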
# [4] = qHTS assay to identify small molecule agonists of the farnesoid-X-receptor (FXR) signaling pathway - cell viability counter screen (AID 743218; active means well fitted curve in the direction sought with a large enough effect in the repeat runs; an effect the other way counts as inactive or inconclusive; further: nearly all actives have a fitted effect of over 45% in size)
# Method in brief: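 After 16 h at 37 C with test compounds, FXR-bla HEK 293T cells were given LiveBLAzer B/G substrate for 2 h at RT and then CellTiter-Glo; luminescence was taken after 30 min.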
# [5] = qHTS assay to identify small molecule antagonists of the farnesoid-X-receptor (FXR) signaling pathway - cell viability counter screen (AID 743221; active means well fitted cell-killing curve with a large enough effect in the repeat runs, not every such curve was filed as active; further: nearly all actives have a fitted effect of over 50% in size)
# Method in brief: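 Luminescence from CellTiter-Glo measures cytotoxicity in GeneBLAzer FXR-UAS-bla HEK 293T cells. Cells were exposed to compounds with 50 uM chenodeoxycholic acid (final) for 16 h at 37 C, in wells also used for the reporter readout.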
# [6] = biological target: Vitamin D3 receptor (Homo sapiens) (UniProt P11473); test: qHTS assay to identify small molecule agonists of the vitamin D receptor (VDR) signaling pathway (AID 743222)
# Vitamin D3 receptor (Homo sapiens), sequence (P11473 whole entry, looked up): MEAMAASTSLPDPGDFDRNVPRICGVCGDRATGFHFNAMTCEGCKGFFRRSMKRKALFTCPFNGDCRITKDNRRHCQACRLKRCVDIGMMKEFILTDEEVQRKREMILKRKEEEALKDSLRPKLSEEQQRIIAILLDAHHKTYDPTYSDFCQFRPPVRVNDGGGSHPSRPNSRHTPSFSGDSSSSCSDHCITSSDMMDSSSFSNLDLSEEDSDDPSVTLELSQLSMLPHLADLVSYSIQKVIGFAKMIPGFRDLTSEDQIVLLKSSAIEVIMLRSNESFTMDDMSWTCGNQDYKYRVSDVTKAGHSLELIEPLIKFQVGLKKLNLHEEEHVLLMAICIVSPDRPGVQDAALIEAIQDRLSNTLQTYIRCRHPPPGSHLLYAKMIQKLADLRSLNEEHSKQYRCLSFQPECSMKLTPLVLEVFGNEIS
# Method in brief: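 VDR-bla cells were seeded, left 4 h, treated with compounds in DMSO for 16 h, incubated 2 h at RT with B/G FRET substrate, and read for fluorescence.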
# [7] = qHTS assay to identify small molecule agonists of the vitamin D receptor (VDR) signaling pathway - cell viability counter screen (AID 743224; active means well fitted curve in the direction sought with a large enough effect in the repeat runs; an effect the other way counts as inactive or inconclusive; further: series mostly up to about 63 µM; nearly all actives have a fitted effect of over 50% in size)
# Method in brief: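 Here cell health was gauged by luminescent ATP detection (CellTiter-Glo, 30 min RT) in VDR-bla cells that had been incubated with test compounds for 16 h at 37C and 5% CO2.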
# [8] = qHTS assay to identify small molecule antagonists of the vitamin D receptor (VDR) signaling pathway - cell viability counter screen (AID 743225; active means well fitted curve in the direction sought with a large enough effect in the repeat runs; an effect the other way counts as inactive or inconclusive; further: nearly all actives have a fitted effect of over 50% in size)
# Method in brief: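 Read-out: CellTiter-Glo luminescence measured 30 min after reagent addition at room temperature. Cells were VDR-bla HEK 293T exposed 16 h at 37C, 5% CO2, to compound with 3 nM final calcitriol agonist.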
# [9] = qHTS assay to identify small molecule agonists of the NFkB signaling pathway (AID 1159509; active means well fitted curve in the direction sought with a large enough effect in the signal ratio in the repeat runs, not every such curve was filed as active; the % refers to the signal ratio; further: series mostly up to about 61 µM)
# Method in brief: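 ME-180 NFkB-bla, 2,000 cells/well, overnight plating; cpd pinned in DMSO, 5 h 37 C; B/G FRET substrate 1.5 h RT; ex 405, em 460/530 nm.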
# [10] = qHTS assay to identify small molecule agonists of the endoplasmic reticulum stress response signaling pathway (AID 1159516; active means well fitted activation curve with a large enough effect in the signal ratio in the repeat runs, not every such curve was filed as active; the % refers to the signal ratio)
# Method in brief: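 Reporter HeLa cells (ESRE-beta-lactamase) underwent 5 hr compound incubation at 37 C and 5% CO2 in quantitative HTS format. Detection followed 2 hr of FRET substrate loading at room temperature.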
# [11] = qHTS assay to identify small molecule agonists of the endoplasmic reticulum stress response signaling pathway - cell viability counter screen (AID 1159517)
# Method in brief: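 HeLa cells carrying an ESRE-driven beta-lactamase reporter receive compound for 5 hr at 37 C. Cell viability is then gauged with CellTiter-Glo by luminescence, 30 min at room temperature.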
# [12] = qHTS assay to identify small molecule antagonists of the retinoid-related orphan receptor gamma (ROR-gamma) signaling pathway - cell viability counter screen (AID 1159520; active means well fitted curve in the direction sought with a large enough effect in the repeat runs; an effect the other way counts as inactive or inconclusive; further: nearly all actives have a fitted effect of over 50% in size)
# Method in brief: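 Cytotoxicity was read from cellular ATP (CellTiter-Glo luminescence) after 16 hr at 37 C with 1 uM doxycycline induction. The inducer was added 2 hr after compound transfer to Tet-on ROR gamma CHO cells.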
# [13] = biological target: Nuclear receptor ROR-gamma (Homo sapiens) (UniProt P51449); test: qHTS assay to identify small molecule antagonists of the retinoid-related orphan receptor gamma (ROR-gamma) signaling pathway (AID 1159521; active means well fitted curve in the direction sought with a large enough effect in the repeat runs; an effect the other way counts as inactive or inconclusive)
# Method in brief: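 CHO Tet-on RORγ, RORE-luc reporter. Cpd 2 h pre-incubation, then dox hyclate 1 uM final, 16 h, 37 C/5% CO2. ONE-Glo luminescence; decrease = antagonist.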
# [14] = qHTS assay to identify small molecule agonists of the AP-1 signaling pathway - cell viability counter screen (AID 1159525); further: nearly all actives have a fitted effect of over 55% in size
# Method in brief: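 Luminescent ATP readout (Cell Titer Glo, 30 min RT), normalised to DMSO and tetra n-octyl ammonium bromide controls. Cells were ME-180 AP-1-bla in 0.5% dialyzed FBS Opti-MEM, with a 5 h, 37 °C compound exposure.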
# [15] = qHTS assay to identify small molecule agonists of the AP-1 signaling pathway (AID 1159526); further: potency means the concentration at half of the fitted maximal effect
# [16] = biological target: Retinoic acid receptor RXR-alpha (Homo sapiens) (UniProt P19793); test: qHTS assay to identify small molecule agonists of the RXR signaling pathway (AID 1159527); further: nearly all actives have a fitted effect of over 35% in size; further: potency means the concentration at half of the fitted maximal effect
# Retinoic acid receptor RXR-alpha (Homo sapiens), sequence (P19793 whole entry, looked up): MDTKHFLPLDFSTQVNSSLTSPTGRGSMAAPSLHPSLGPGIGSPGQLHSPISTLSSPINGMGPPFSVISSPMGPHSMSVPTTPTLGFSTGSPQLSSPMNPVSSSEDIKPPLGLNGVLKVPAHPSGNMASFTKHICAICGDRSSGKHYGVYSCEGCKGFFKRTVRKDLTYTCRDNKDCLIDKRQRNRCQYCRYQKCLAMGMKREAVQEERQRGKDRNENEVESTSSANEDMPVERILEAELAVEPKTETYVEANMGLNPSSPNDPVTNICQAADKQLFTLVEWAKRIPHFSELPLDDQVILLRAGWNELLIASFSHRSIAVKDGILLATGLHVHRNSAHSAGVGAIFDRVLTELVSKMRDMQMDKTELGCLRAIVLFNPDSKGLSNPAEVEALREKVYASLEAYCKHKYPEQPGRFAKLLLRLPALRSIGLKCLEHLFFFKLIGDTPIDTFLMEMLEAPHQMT
# Method in brief: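 Read-out: beta-lactamase FRET ratio (405 nm excitation, 460 and 530 nm emission) after 2 hr substrate loading at room temperature. Cells were RXR-alpha-UAS-bla HEK 293T treated with compounds for 16 hr in 2% charcoal-stripped FBS medium.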
# [17] = biological target: Bile acid receptor (Homo sapiens) (UniProt Q96RI1); test: qHTS assay to identify small molecule antagonists of the farnesoid-X-receptor (FXR) signaling pathway (AID 743217; active means well fitted inhibition curve with a large enough effect in the signal ratio in the repeat runs, not every such curve was filed as active; the % refers to the signal ratio)
# Bile acid receptor (Homo sapiens), sequence (Q96RI1 whole entry, looked up): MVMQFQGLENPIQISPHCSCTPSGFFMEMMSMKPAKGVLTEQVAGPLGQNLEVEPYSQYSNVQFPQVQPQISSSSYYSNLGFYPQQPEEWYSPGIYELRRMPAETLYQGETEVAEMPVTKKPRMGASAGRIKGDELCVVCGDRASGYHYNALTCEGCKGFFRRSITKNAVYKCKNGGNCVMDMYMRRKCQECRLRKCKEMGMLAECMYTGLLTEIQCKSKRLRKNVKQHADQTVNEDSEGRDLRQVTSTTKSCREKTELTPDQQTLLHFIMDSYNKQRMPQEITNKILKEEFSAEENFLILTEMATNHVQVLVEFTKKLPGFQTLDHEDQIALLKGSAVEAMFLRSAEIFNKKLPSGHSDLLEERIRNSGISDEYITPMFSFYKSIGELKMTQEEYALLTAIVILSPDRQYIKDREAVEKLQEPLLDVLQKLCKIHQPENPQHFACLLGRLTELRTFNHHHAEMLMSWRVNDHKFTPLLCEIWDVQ
# Method in brief: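 In this cell-based antagonist screen, inhibition of CDCA-driven (50 uM final) UAS-beta-lactamase expression in HEK 293T cells was measured by FRET fluorescence following 16 h compound exposure at 37 °C.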
# [18] = biological target: Bile acid receptor (Homo sapiens) (UniProt Q96RI1); test: qHTS assay to identify small molecule agonists of the farnesoid-X-receptor (FXR) signaling pathway (AID 743220; active means well fitted activation curve with a large enough effect in the signal ratio in the repeat runs, not every such curve was filed as active; the % refers to the signal ratio)
# Method in brief: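 Beta-lactamase reporter under UAS control in GeneBLAzer FXR HEK 293T cells (5000/well) measured with LiveBLAzer FRET substrate after 2 h at room temperature. Compound exposure lasted 16 h at 37C.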
# [19] = biological target: Vitamin D3 receptor (Homo sapiens) (UniProt P11473); test: qHTS assay to identify small molecule antagonists of the vitamin D receptor (VDR) signaling pathway (AID 743223; active means well fitted inhibition curve with a large enough effect in the signal ratio in the repeat runs, not every such curve was filed as active; the % refers to the signal ratio)
# Method in brief: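 Antagonist mode uses 1alpha,25-dihydroxyvitamin D3 at 3 nM final as stimulus. VDR-bla cells receive compounds in DMSO, incubate 16 h at 37C, then a beta-lactamase FRET substrate for 2 h at room temperature before fluorescence measurement.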
# [20] = qHTS assay to identify small molecule agonists of the NFkB signaling pathway - cell viability counter screen (AID 1159515); further: series mostly up to about 61 µM; nearly all actives have a fitted effect of over 55% in size
# Method in brief: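 5 hr compound treatment of NFkB-bla ME-180 cells (2,000/well, seeded overnight beforehand), followed by reporter substrate for 1.5 hr. CellTiter-Glo added afterward; luminescence after 30 min RT.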
Compound,Potency [1],outcome [2],outcome [3],outcome [4],outcome [5],outcome [6],outcome [7],outcome [8],outcome [9],outcome [10],Potency [11],outcome [12],Potency [13],outcome [14],Potency [15],Potency [16],outcome [17],outcome [18],outcome [19],outcome [20]
CN(C)CCOC(=O)COc1ccc(Cl)cc1,inactive,inactive,inactive,inactive,inactive,inactive,inactive,inactive,inactive,inactive,inactive,inactive,inactive,inactive,inactive,inactive,,,,
OC1C(O)C(O)C(O)C(O)C1O (stereo not drawn),inactive,inactive,inactive,inactive,inactive,inactive,inactive,inactive,inactive,inactive,inactive,inactive,inactive,inactive,inactive,inactive,inactive,inactive,,
C=CCCCCCCCCC(=O)O,,inactive,,inactive,inactive,inactive,inactive,inactive,inactive,,inactive,inactive,inactive,inactive,inactive,43.6 µM (active),,,inactive,inactive
CC(=O)c1ccc(O)cc1,inactive,inactive,inactive,inactive,inactive,inactive,inactive,inactive,inactive,,inactive,,inactive,inactive,inactive,inactive,inactive,inactive,,inactive
C=CC(C)CCCC(C)(C)O (stereo not drawn),inactive,inactive,inactive,inactive,inactive,inactive,inactive,inactive,inactive,,inactive,,inactive,inactive,inactive,inactive,,,,inactive
C=CCc1ccc(OC)c(OC)c1,inactive,inactive,,inactive,inactive,inactive,inactive,inactive,inactive,,inactive,inactive,inactive,inactive,inactive,inactive and 7.76 µM (active),inactive,inactive,,
N[C@H](Cc1c[nH]c2ccccc12)C(=O)O,inactive,inactive,inactive,inactive,inactive,inactive,inactive,inactive,inactive,,inactive,inactive,inactive,inactive,inactive,inactive,,,inactive,inactive
CC(=O)OCc1ccco1,inactive,inactive,inactive,inactive,inactive,inactive,inactive,inactive,inactive,inactive,inactive,inactive,inactive,inactive,inactive,inactive,,,,
CC(C)=CCl,inactive,inactive,,inactive,inactive,inactive,inactive,inactive,inactive,inactive,inactive,inactive,inactive,inactive,inactive,inactive,inactive,inactive,inactive,
CCOC(=O)c1ccc(N)cc1,,inactive,,inactive,inactive,inactive,inactive,inactive,inactive,,inactive,inactive,inactive,inactive,inactive,inactive,inactive,inactive,,inactive
COc1ccc(N)c(C)c1,inactive,inactive,inactive,inactive,inactive,inactive,inactive,inactive,inactive,,inactive,,inactive,inactive,inactive,inactive,inactive,inactive,inactive,
C[Si]1(C)O[Si](C)(C)O[Si](C)(C)O[Si](C)(C)O1,inactive,inactive,inactive,inactive,inactive,inactive,inactive,inactive,,inactive,inactive,inactive,inactive,inactive,inactive,inactive,inactive,inactive,,inactive
CC(C)(Oc1ccc(CCNC(=O)c2ccc(Cl)cc2)cc1)C(=O)O,38.9 µM (active),inactive,inactive,inactive,inactive,inactive,inactive,inactive,inactive,inactive,inactive,inactive,inactive,inactive,inactive,inactive,inactive,inactive,inactive,
O=C1c2ccccc2CCc2ccccc21,inactive,inactive,inactive,inactive,inactive,,inactive,inactive,inactive,inactive,inactive,,inactive,inactive,35.4 µM (active) and 23.9 µM (active),inactive,inactive,inactive,,
c1ccc2c(c1)Cc1ccccc1-2,,inactive,,inactive,inactive,inactive,inactive,inactive,inactive,inactive,inactive,,inactive,inactive,inactive,inactive,inactive,inactive,inactive,
CCCCCCO,,inactive,,inactive,inactive,inactive,inactive,inactive,inactive,inactive,inactive,inactive,inactive,inactive,inactive,inactive,,,inactive,
OCc1ccccc1,,inactive,,inactive,inactive,inactive,inactive,inactive,inactive,,inactive,inactive,inactive,inactive,inactive,inactive,,,inactive,inactive
CC(=O)CC(C)(C)O,inactive,inactive,inactive,inactive,,inactive,inactive,inactive,inactive,,inactive,inactive,inactive,inactive,inactive,inactive,inactive,inactive,inactive,inactive

# Reference: PubChem BioAssay (Tox21)
